Data from PMC7862700, “An all-to-all approach to the identification of sequence-specific readers for epigenetic DNA modifications on cytosine”.

Tests used:
Test in all cases: DAPPL (digital affinity profiling via proximity ligation, sequencing); 10 mM Tris-HCl pH 7.5, 50 mM NaCl, 1 mM DTT, 4% glycerol, room temperature, 30 min; GST-TFs on glutathione beads, 16-mer random dsDNA library, 0.1% formaldehyde crosslink after washing; high values mean tight binding
FEV = molecular target: T1, FEV (Homo sapiens, UniProt Q99581 1-238); conditions: protein: recombinant; tags: N-terminal GST; dsDNA, one strand shown
T1 sequence: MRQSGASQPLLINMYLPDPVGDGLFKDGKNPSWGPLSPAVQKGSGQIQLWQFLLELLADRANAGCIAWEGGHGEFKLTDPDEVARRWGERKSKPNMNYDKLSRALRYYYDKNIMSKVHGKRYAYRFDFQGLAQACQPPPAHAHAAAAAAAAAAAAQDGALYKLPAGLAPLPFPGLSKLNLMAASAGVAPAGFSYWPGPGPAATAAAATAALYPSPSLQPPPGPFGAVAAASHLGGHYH
In short: (§1)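 Beads coated with glutathione captured GST-fused human transcription factors that had been expressed in yeast, and the factors were then given DNA barcodes and pooled with a tag-only sample. The pools were incubated with 200 nmole of a random double-stranded 16-mer DNA library in Tris/NaCl/DTT/glycerol buffer for 30 min at room temperature, washed, crosslinked with 0.1% formaldehyde and proximity-ligated with BsaI/T4 ligase at 37 °C for 1 h. PCR amplification and Illumina NextSeq500 sequencing came last. Binding signal is each hexamer's read frequency for a factor divided by its frequency for the tag-only sample.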

ETV5 = ETV5 (Homo sapiens, UniProt P41161 1-510); conditions: protein: recombinant; tags: N-terminal GST; dsDNA, one strand shown
In short: as §1

HSF1 = HSF1 (Homo sapiens, UniProt Q00613 1-529); conditions: protein: recombinant; tags: N-terminal GST; chain copies: 3; dsDNA, one strand shown
In short: as §1

SPIC = molecular target: T2, SPIC (Homo sapiens, UniProt Q8N5J4 1-248); conditions: protein: recombinant; tags: N-terminal GST; dsDNA, one strand shown
T2 sequence: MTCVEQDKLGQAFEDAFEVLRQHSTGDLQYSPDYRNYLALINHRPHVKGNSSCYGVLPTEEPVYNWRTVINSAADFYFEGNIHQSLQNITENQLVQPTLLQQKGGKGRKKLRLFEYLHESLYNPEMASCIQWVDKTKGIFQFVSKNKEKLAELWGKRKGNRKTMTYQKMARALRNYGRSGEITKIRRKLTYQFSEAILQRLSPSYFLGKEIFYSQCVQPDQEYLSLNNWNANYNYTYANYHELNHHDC
In short: as §1

ELF4 = ELF4 (Homo sapiens, UniProt Q99607 1-663); conditions: protein: recombinant; tags: N-terminal GST; dsDNA, one strand shown
In short: as §1

ELK4 = molecular target: T3, ELK4 (Homo sapiens, UniProt P28324-2 1-405); conditions: protein: recombinant; tags: N-terminal GST; dsDNA, one strand shown
T3 sequence: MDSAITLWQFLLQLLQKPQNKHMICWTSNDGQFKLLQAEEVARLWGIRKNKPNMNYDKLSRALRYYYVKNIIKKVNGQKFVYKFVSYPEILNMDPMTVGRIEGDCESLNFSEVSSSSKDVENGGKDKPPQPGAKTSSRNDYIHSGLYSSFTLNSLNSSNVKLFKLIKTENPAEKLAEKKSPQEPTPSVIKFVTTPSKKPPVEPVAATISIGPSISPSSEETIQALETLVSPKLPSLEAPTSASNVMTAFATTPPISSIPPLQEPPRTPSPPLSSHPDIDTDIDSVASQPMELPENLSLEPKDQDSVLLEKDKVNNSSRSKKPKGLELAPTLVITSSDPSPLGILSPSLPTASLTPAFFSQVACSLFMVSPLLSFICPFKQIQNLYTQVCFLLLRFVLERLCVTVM
In short: as §1

ETV2 = molecular target: T4, ETV2 (Homo sapiens, UniProt O00321 1-342); conditions: protein: recombinant; tags: N-terminal GST; dsDNA, one strand shown
T4 sequence: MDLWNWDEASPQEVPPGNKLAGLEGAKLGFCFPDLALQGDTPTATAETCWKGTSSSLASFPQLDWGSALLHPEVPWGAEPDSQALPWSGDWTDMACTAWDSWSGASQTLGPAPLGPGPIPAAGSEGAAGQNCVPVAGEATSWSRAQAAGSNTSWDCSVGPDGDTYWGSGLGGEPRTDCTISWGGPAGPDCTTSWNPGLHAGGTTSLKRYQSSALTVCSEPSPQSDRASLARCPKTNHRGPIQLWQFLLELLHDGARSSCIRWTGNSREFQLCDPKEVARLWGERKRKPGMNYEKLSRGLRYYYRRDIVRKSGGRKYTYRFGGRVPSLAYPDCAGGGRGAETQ
In short: as §1

ELF3 = molecular target: T5, ELF3 (Homo sapiens, UniProt P78545 1-371); conditions: protein: recombinant; tags: N-terminal GST; dsDNA, one strand shown
T5 sequence: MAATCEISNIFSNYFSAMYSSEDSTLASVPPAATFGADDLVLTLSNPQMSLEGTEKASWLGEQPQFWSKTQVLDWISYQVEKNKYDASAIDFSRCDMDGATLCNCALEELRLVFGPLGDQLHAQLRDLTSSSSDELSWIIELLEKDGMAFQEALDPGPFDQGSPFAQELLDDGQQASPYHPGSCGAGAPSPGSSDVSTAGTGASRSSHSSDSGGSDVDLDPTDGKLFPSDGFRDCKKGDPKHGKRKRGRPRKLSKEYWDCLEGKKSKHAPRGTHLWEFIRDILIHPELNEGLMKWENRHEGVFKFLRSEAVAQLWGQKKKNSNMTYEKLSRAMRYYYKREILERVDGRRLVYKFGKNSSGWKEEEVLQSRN
In short: as §1

CRX = CRX (Homo sapiens, UniProt O43186 1-299); conditions: protein: recombinant; tags: N-terminal GST; dsDNA, one strand shown
In short: as §1

ETV1 = ETV1 (Homo sapiens, UniProt P50549 1-477); conditions: protein: recombinant; tags: N-terminal GST; dsDNA, one strand shown
In short: as §1

ETV1, sequence (P50549 whole entry): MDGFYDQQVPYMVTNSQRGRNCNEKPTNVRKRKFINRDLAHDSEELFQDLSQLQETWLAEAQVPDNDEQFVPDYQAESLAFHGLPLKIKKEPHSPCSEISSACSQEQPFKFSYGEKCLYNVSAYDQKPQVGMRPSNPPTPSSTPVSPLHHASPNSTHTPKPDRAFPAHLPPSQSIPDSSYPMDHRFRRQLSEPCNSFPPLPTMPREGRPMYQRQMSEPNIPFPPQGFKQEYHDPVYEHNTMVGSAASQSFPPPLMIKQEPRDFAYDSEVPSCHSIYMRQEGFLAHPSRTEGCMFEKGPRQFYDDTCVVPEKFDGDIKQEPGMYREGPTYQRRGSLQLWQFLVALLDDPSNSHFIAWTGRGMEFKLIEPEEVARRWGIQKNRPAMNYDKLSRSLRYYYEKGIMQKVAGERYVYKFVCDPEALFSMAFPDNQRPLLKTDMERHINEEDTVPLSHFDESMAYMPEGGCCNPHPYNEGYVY
ETV5, sequence (P41161 whole entry): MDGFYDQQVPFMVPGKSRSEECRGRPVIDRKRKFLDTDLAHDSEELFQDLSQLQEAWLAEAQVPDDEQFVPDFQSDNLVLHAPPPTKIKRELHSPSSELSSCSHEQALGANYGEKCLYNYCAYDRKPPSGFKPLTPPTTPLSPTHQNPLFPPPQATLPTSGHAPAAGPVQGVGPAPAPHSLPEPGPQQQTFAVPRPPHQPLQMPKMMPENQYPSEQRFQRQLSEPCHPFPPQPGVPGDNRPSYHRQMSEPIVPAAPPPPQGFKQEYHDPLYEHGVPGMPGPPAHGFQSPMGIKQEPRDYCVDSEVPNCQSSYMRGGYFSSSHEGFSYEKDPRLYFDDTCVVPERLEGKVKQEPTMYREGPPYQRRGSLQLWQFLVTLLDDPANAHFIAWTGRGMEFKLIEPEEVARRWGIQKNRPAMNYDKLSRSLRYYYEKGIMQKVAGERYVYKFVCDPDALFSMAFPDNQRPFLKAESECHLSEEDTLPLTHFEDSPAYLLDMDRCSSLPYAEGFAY
CRX, sequence (O43186 whole entry): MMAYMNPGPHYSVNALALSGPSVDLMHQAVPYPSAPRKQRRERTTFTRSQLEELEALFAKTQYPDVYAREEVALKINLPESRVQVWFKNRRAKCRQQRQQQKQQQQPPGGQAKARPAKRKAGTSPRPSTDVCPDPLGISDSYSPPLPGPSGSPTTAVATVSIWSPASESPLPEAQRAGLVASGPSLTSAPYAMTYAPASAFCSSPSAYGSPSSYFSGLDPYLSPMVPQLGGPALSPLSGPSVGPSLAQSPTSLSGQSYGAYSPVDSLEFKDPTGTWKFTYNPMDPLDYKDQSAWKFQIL
ELF4, sequence (Q99607 whole entry): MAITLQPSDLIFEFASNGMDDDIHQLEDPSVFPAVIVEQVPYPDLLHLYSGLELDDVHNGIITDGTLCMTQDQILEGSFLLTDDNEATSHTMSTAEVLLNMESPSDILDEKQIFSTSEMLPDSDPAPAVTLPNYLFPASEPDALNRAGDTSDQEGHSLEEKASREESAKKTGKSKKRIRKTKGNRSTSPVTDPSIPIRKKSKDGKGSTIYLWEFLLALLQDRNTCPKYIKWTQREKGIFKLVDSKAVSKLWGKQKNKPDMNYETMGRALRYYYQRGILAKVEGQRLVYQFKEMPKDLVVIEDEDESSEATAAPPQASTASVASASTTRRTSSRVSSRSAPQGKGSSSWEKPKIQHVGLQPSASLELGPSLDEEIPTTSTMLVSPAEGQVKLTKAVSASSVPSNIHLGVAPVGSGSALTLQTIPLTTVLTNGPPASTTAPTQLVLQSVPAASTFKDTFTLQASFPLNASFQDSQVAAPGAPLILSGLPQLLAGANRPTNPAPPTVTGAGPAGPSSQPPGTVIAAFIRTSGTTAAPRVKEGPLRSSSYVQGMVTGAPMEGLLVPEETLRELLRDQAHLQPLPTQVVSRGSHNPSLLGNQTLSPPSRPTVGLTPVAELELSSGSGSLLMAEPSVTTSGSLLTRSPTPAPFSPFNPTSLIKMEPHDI
HSF1, sequence (Q00613 whole entry): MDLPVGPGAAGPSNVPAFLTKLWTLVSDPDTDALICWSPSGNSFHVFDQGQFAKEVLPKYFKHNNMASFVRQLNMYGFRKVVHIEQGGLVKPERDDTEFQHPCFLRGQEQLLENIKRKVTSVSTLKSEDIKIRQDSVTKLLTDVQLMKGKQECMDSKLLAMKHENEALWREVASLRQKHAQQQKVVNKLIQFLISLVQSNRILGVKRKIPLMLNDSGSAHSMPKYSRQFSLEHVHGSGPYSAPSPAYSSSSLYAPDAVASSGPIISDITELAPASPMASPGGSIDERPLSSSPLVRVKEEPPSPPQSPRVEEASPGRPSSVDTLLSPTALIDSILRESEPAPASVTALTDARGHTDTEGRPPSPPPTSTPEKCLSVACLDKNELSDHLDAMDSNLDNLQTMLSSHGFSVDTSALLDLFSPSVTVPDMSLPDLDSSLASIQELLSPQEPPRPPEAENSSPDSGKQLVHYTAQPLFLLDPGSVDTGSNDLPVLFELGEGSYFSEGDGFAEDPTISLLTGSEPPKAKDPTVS

## ATCCCT
FEV
  binding signal: 1.3 fold enrichment (6-mer frequency, TF over GST control)
ETV5
  binding signal: 1.3 fold enrichment (6-mer frequency, TF over GST control)
HSF1
  binding signal: 1.64 fold enrichment (6-mer frequency, TF over GST control)
SPIC
  binding signal: 1.27 fold enrichment (6-mer frequency, TF over GST control)
ELF4
  binding signal: 1.38 fold enrichment (6-mer frequency, TF over GST control)
ELK4
  binding signal: 1.33 fold enrichment (6-mer frequency, TF over GST control)
ETV2
  binding signal: 1.13 fold enrichment (6-mer frequency, TF over GST control)
ELF3
  binding signal: 1.22 fold enrichment (6-mer frequency, TF over GST control)
CRX
  binding signal: 2.17 fold enrichment (6-mer frequency, TF over GST control)
ETV1
  binding signal: 1.21 fold enrichment (6-mer frequency, TF over GST control)
